Bioassay records (PubChem BioAssay)
Shown are actives, neighbours in structure and some others; about 12% of the full set was active somewhere.
D1 allo mod: allosterically modulates the human D1 dopamine receptor. AID 641. HEK293 D1, CRE-luciferase, dopamine EC30 potentiation; actives deviate in either direction. 58,000 tested, 5.9% active. B-score at 10 µM. P21728;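 active means luminescence count or its row- and column-corrected plate score outside the 99.7% band of the plate's sample wells, on either side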
Target sequence (P21728 whole entry, looked up): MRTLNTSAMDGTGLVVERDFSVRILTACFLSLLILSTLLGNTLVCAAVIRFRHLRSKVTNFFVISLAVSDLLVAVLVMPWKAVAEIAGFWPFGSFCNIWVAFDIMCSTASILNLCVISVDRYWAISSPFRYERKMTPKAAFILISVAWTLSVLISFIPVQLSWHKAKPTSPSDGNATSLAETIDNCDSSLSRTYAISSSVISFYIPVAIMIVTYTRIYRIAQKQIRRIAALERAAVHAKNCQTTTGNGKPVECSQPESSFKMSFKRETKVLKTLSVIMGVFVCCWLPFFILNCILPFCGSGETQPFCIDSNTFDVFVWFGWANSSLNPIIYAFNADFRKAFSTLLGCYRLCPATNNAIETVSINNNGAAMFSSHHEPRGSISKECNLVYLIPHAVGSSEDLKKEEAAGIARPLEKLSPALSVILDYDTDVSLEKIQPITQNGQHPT
PostGolgi ctrl: inhibits growth of the yeast control strain. efflux-deficient yeast background strain, growth absorbance A615, 16 h. inhibition, % at 10 µM. 98,000 tested, 5% active. AID 738
DAT uptake mod: human DAT dopamine uptake with cocaine, either direction. Q01959. LLC-PK1 hDAT cells, [14C]-dopamine uptake with cocaine IC80; actives deviate in either direction. B-score at 10 µM. 110,000 tested, 1.3% active. AID 449768;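 active means Z score or B-score, a plate-position-corrected score, falls beyond the plate's 99.7% confidence bounds, in either direction; inactive means both scores lie inside the 99.7% bounds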;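 further: scored against the spread of the other compound wells on the same plate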
PLAP act: human PLAP activation; purified PLAP enzyme, luminescent substrate read-out; stronger effect = higher value; 96,000 tested, 1.2% active; activation fold at 20 µM; AID 696; P05187; in the data active means activation fold above about 2
Cav3 T inh: blocks human Cav3.2 T-type calcium channel | Cav3.2-expressing cells, Fluo-4 calcium fluorescence FDSS; stronger effect = lower value | AID 449739 | O95180 | B-score at 10 µM | 100,000 tested, 4% active;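 active means single-dose well whose peak fluorescence ratio is a statistical outlier from its plate by either plate-standardised score or position-corrected B-score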
PostGolgi yeast: growth inhibition of a yeast mutant, post-Golgi transport screen | post-Golgi transport phenotypic cell assay | inhibition, % at 10 µM | 98,000 tested, 0.9% active | AID 739;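 further: yeast cells grown in 1536-well plates; yeast grown about 18 h at 30C before absorbance read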
An asterisk follows results filed as active; . = not tested or not shown. Unless noted, no stated cut-off is given here; in the data, active means inhibition above about 30%; inactive means the rest.

SMILES	D1 allo mod	PostGolgi ctrl	DAT uptake mod	PLAP act	Cav3 T inh	PostGolgi yeast
O=C(CCOc1ccccc1)Nc1ccc(S(=O)(=O)N2CCCC2)cc1	0.742	24.3	0.526	1	-2.45	-0.2
COC(=O)c1nn(-c2ccccc2)c(-c2ccccc2)c1C(=O)c1ccccc1	.	23.5	-1.38	1.1	-7.79*	0.6
CC(C)=CCc1cc2c(=O)c3c(O)c4c(cc3oc2c(O)c1O)OC(C)C4(C)C (stereo not drawn)	.	.	1.55	.	-0.611	.
N#Cc1c(NC(=O)CSc2nnc(-c3ccccc3)o2)sc2c1CCCC2	.	6.9	1.63	0.9	0.254	12.7
CC(C)CCNc1nnnc2c1sc1nc(N3CCOCC3)c3c(c12)CC(C)(C)SC3	.	17.0	0.0149	1.4	-4.78*	5.3
c1ccc(-c2ccc(-c3cn4c(n3)CCC4)cc2)cc1	.	32.7*	-0.291	1.6	-0.0885	0.3
COc1ccc(N2CCN(C(c3ccccc3)c3nnnn3Cc3ccc(F)cc3)CC2)cc1 (stereo not drawn)	-0.522	34.1*	0.286	1.6	-4.56*	-1.9
Cc1ccc(C23CC4CC(CC(C(=O)N5CCOCC5)(C4)C2)C3)cc1	.	22.0	0.269	1.5	0.288	-1.7
Cc1occc1-c1nnc(SCC(=O)Nc2ccccc2-c2ccccc2)n1C	-0.448	9.5	1.59	1.7	-0.851	5.3
c1ccc(/N=C2\N=C(Nc3ccccn3)c3ccccc32)nc1	14.4*	.	.	.	.	.
COc1ccc(OC)c(S(=O)(=O)NCc2cn3c(C)csc3n2)c1	0.0288	-3.6	-0.0307	1.2	0.128	-7.8
CCCN(CCC)S(=O)(=O)c1ccc(C(=O)N2CCOCC2)cc1	.	2.3	0.0473	1.1	0.321	-4.2
Cc1cc(C)n2nc(NCc3cccc(Br)c3)nc2n1	.	12.6	-0.0233	1.1	0.0405	8.0
O=C(Cc1ccc(S(=O)(=O)N2CCOCC2)s1)Nc1ccc2c(c1)CCC2	0.0978	6.4	1.11	1	-6.14*	0.3
CCOC(=O)CSc1nc2ccccc2c(=O)n1CC1CCC(C(=O)NCc2ccco2)CC1 (stereo not drawn)	1.16	36.4*	-0.857	1.2	-1.41	2.1
CCOC(=O)c1c(N2C(=O)Nc3cc(Cl)c(Cl)cc3N2O)sc2c1CCCCC2	.	7.5	3.76*	1.3	-3.94*	-6.0
O=C(CNC(=O)c1cnccn1)Nc1ccc(F)c(F)c1F	-0.404	0.6	0.123	1	0.321	-5.5
N#Cc1c(NC(NC(=O)c2ccco2)C(=O)c2ccccc2)sc2c1CCCC2 (stereo not drawn)	0.466	81.2*	0.977	0.9	-2.88	40.6*
Cc1cc2ncn(C(=O)c3c(-c4ccccc4Cl)noc3C)c2cc1C	0.692	3.7	0.234	1	-1.32	0.6
COC(=O)CSc1nnc(SCc2ccc(OC)cc2)s1	-2.3*	4.2	.	.	.	-1.6
Cn1c(NC(=O)c2ccc(Br)o2)cc(=O)n(C)c1=O	-0.192	0.5	-2.4	0.9	0.676	10.0
CC1(C)NC(C)(C)C(O)(C(N)=O)C1=O (stereo not drawn)	-1.15	-6.1	1.36	1	0.63	-3.3
CC(C)Cn1c(-c2csc3c2CCCC3)n[nH]c1=S	.	14.1	.	1.5	.	-4.7
CC(C)CC(C(=O)Nc1oc(-c2ccccc2)c(-c2ccccc2)c1C#N)N1C(=O)c2ccccc2C1=O (stereo not drawn)	.	.	0.22	.	-3.37	.
CC(C)C(O)P(=O)(OCc1ccccc1)c1ccc(N(C)C)cc1 (stereo not drawn)	0.495	-0.2	-0.654	1.2	0.247	-8.2
SMILES	D1 allo mod	PostGolgi ctrl	DAT uptake mod	PLAP act	Cav3 T inh	PostGolgi yeast
Cc1cccc(NC(=O)CSc2nc3ccccc3o2)c1	.	5.2	0.528	1.1	-6.94*	0.7
CC1CC(N(C(=O)c2ccc(Cl)cc2)c2ccccc2)c2ccccc2N1C(=O)c1ccco1 (stereo not drawn)	.	29.1	0.433	1.6	-5.74*	5.2
CN(Cc1ccccc1)c1nc2c(c(=O)n(C)c(=O)n2C)n1CCSc1ncccn1	.	6.5	0.0122	1.4	-0.19	-6.8
COc1ccccc1-c1cc(C(=O)N2CCN(c3ccccc3OC)CC2)no1	0.106	37.6*	0.243	1.5	-3	3.9
Clc1ccc(-c2nc3cnccn3c2Nc2ccc3c(c2)OCO3)cc1	.	38.5*	2.19	0.9	-3.11	-2.5
Cn1c(-c2cc3c(C(F)(F)F)nn(C)c3s2)n[nH]c1=S	.	15.2	-0.575	1.1	0.621	14.8
CCC(C)(C)NC(=O)CN(C(=O)CCC(=O)Nc1ccccn1)c1ccc(F)c(Cl)c1	.	1.1	-0.0282	1.8	-2.01	41.0*
CCOc1ccc(NC(=O)CSc2nnc(C34CC5CC(CC(C5)C3)C4)n2C)cc1	.	-6.1	-0.0865	1	0.114	-0.8
COc1ccc(OC)c(S(=O)(=O)Nc2ccc(O)c(Sc3ncn[nH]3)c2)c1	-0.153	42.8*	-0.224	1.5	-0.0264	-5.0
COc1ccccc1-n1cc(C(=O)NCC(=O)N2CCN(c3ccccc3)CC2)c2ccccc2c1=O	-0.0067	5.8	0.796	1.2	1.14	-2.4
CCc1c(C(=O)N2CCN(c3ccccc3F)CC2)[nH]c(C)c1C(C)=O	.	11.4	0.686	1.2	1.13	1.9
COc1ccc(-c2coc3cc(OC)cc(OC)c3c2=O)cc1	.	.	2.4	.	-0.177	.
CCN(CC)C(=O)C1CC(c2ccc(OC)cc2)=NO1 (stereo not drawn)	-1.18	12.8	-0.169	1	-4.34*	15.7
CN1CCN(C(=O)c2ccccc2-c2ccccc2C(=O)O)CC1	0.471	3.7	-1.91	1	-0.241	5.5
Cn1c(NCc2ccccc2)cc(=O)n(C)c1=O	0.284	8.0	-1.34	0.8	0.902	-0.5
CC(C)(C)n1nnnc1C(c1cccs1)N(Cc1ccc(Cl)cc1)CC1CCCO1 (stereo not drawn)	.	8.8	-0.137	1	-4.58*	-4.3
O=C(CSc1nnc(Cn2nnc3ccccc32)o1)N(Cc1ccc(Cl)cc1)c1ccccc1	.	26.8	-0.566	1.1	-5.95*	2.8
O=C(CC(SCc1ccco1)c1ccc(O)cc1)c1cccs1 (stereo not drawn)	.	17.0	-0.857	0.6	-4.48*	-4.9
COc1ccc(CCNc2oc(-c3ccc(C)cc3)nc2C#N)cc1OC	1.13	.	0.64	1.3	-1.07	5.1
C[C@]12CC[C@@H]3c4ccc(O)cc4CC[C@H]3[C@@H]1C[C@@H](O)[C@@H]2O	.	.	-0.833	.	-4.57*	.
CC(=O)N(Cc1ccc(F)cc1)C1=C(NCc2ccccc2)C(=O)c2ccccc2C1=O	.	27.0	-4.28*	1.3	-5.11*	-4.5
CCOC(=O)Cc1csc(NC(=O)CSc2ncnc3c2cnn3-c2ccc(OC)cc2)n1	-4.17*	0.7	0.00454	1.2	-1.57	8.0
CC(=O)C(C(C)=O)c1c(Cl)c(O)c(O)c2c(C(=O)c3ccccc3)coc12	-1.39	10.2	-0.693	1.4	-1	-2.6
COc1ccc(C2NC3=C(CCC3)C3(C#N)C4(N=C(N)C23C#N)OCCO4)cc1 (stereo not drawn)	-3.54*	9.0	-0.0478	1.4	0.113	3.1
